According to ChEMBL document CHEMBL3433997, “St. Jude Leishmania screening dataset” (2016):

Target: Glucose transporter (Leishmania mexicana) (UniProt O61059)
Experiment: ST_JUDE_LEISH: Cytotoxicity at 2uM final concentration against transgenic Leishmania Mexicana promastigotes LmGT2 that are glucose transport deficient and complemented with the L. Mexicana glucose transporter 2. Activity is measured by DNA content using SYBR green in vitro
Format: functional

Q: For `Cc1cc(C)c(NC(=O)NC2CCN(CCCCCNC(=O)/C=C/c3ccc(Cl)c(Cl)c3)C2)c(C)c1` (stereo not given), which inhibition is on record?
A: 2.29%

Q: `CCOC(=O)CCCc1cc(NC2CCN(C)CC2)nc(Nc2ccc(C)cc2)n1` was tested. Which inhibition did it give?
A: -2.59%

Q: `CCCc1ccc(N2C(N)=NC(N)=NC2(C)C)cc1` was tested. Which inhibition did it give?
A: -2.29%

Q: With `COC(=O)c1cc2cccc(NC[C@@H](C)NC[C@H](O)c3cccc(Cl)c3)c2[nH]1` as the compound, how does the inhibition read?
A: 1.28%

Q: `COc1ccc(-c2cnc3ccc(NCc4ccc(F)cc4)nn23)cc1OC` was tested. Which inhibition did it give?
A: 1.96%

Q: `COc1ccccc1CCN(C)CCN1CCC(NC(=O)c2ccc(-c3ccc(C(F)(F)F)cc3)cc2)CC1` was tested. Which inhibition did it give?
A: 1.05%

Q: How did the inhibition turn out when `O=C(O)/C=C/c1cccc(F)c1F` was run?
A: 2.66%

Q: Which inhibition does the source give for `CCCC(=O)Nc1ccc(OCCCN(Cc2ccccc2OC(F)(F)F)c2ccc(C#N)c(C(F)(F)F)c2)cc1` here?
A: 5.47%

Q: `O=C(Nc1cccc(CN2CCCN(Cc3ccc(O)cc3)CC2)c1)c1cccc(F)c1` was tested. Which inhibition did it give?
A: 9.62%

Q: With `COc1ccc(CNCCc2cccs2)cc1-c1ccc(S(=O)(=O)NCCN2CCCC2)s1` as the compound, how does the inhibition read?
A: 4.66%

Q: For `Cc1cc(N)c2cc(NC(=O)c3cc(C(F)(F)F)cc(C(F)(F)F)c3)ccc2n1`, which inhibition is on record?
A: 0.8%

Q: With `CCc1cn2c3c(cc(C(=O)N[C@@H](Cc4cc(F)cc(F)c4)[C@H](O)CNC4CCCCC4)cc13)N(C)S(=O)(=O)CC2` as the compound, how does the inhibition read?
A: -2.62%

Q: For `Cc1[nH]c(C)c(-c2ccc(CCc3cccc(C(F)(F)F)c3)nc2)c(=O)c1Cl`, which inhibition is on record?
A: 0.88%

Q: With `NC1CCN(Cc2cccc(-c3csc(-c4nc5ccccc5[nH]4)c3)c2)C1` (stereo not given) as the compound, how does the inhibition read?
A: 4.6%

Q: Which inhibition does the source give for `COCCNCc1ccc(-c2cccc(CNc3ccc(OC)cc3)c2)cc1` here?
A: 5.16%
